ChEMBL document CHEMBL4513216, “Probing the Open Global Health Chemical Diversity Library for Multistage-Active Starting Points for Next-Generation Antimalarials” (ACS Infect Dis, 2020)
The campaign covered roughly 69,000 compounds. About 8,600 (12%) showed an effect of 50% or more. For the sample, strong results were picked, then their nearest neighbours and some compounds at random.

test system: Plasmodium berghei; assay: Screen against P. berghei liver stage (PbLuc), transformed with Luciferase, at 10uM; format: functional, HepG2; conditions: tested at 10 uM

Row | SMILES | INHIBITION
1 | CN1CCN([C@@H]2CCN(Cc3ccc4cc(F)ccc4n3)C[C@H]2O)CC1 | -13.5%
2 | O=C(NCCc1cccs1)N1CCCC2(CCC(=O)N(C3CC3)C2)C1 (stereo not given) | 9.87%
3 | CC(=O)N[C@@H]1Cc2ccccc2[C@H]1Nc1ccncn1 | 67.5%
4 | CC(NC(=O)C1CCN(C(=O)C2CC2)CC1)c1nncn1C(C)C (stereo not given) | 44%
5 | Cc1nn(C)cc1Cn1c(=O)cnc2ccccc21 | 43.4%
6 | CC(C)(C)c1cnc(CNCC2CCCN2c2cccnn2)o1 (stereo not given) | 34.1%
7 | Cc1ccc(-c2nc(CN3CCOC(Cn4cccn4)C3)co2)cc1 (stereo not given) | 49.8%
8 | COc1ccccc1OCCC(=O)NC1CCc2nc(C)cn2C1 (stereo not given) | 34.6%
9 | CC(C)N(C)Cc1nnc2n1CCN(CC1CC1)CC2 | 20.1%
10 | O=C(Cc1ccon1)N1CCN(c2ccc(F)cc2Cl)CC1 | 50%
11 | O=C(NCc1ccc2nonc2c1)C1CCN(C(=O)C2CCC2)CC1 | -119%
12 | Cc1nccc(N[C@H]2CN(CCS(C)(=O)=O)C[C@@H]2C2CC2)n1 | 39.3%
13 | COc1ccc(-c2nc(C#N)c(N(C)C)o2)cc1S(=O)(=O)N(C)C | 12.8%
14 | O=c1[nH]c2ccc(S(=O)(=O)N(CCO)Cc3ccncc3)cc2[nH]1 | 17.5%
15 | CN(C1CCCN(c2ccccn2)C1)S(=O)(=O)N1CCOCC1 (stereo not given) | 17.85%
16 | CCCc1cc(=O)n(CC(N)=O)c(-n2nc(C)cc2C)n1 | 81.3%
17 | O=C(NCCc1cccc(F)c1)c1nc2c(s1)CCCN2C(=O)C1CC1 | 52.1%
18 | CCOCC1c2c(cnn2CC2CC2)CCN1Cc1nccs1 (stereo not given) | 30.3%
19 | COCCN1CCc2ccc(=O)n(Cc3csc(C)n3)c2CC1 | -15.3%
20 | CCN1CCC(CC(=O)NCCc2nc(N)cc(O)n2)CC1 | 0.348%
21 | CS(=O)(=O)N1CCN(CC(=O)Nc2cccc(Cl)c2)CC1 | 6.83%
22 | COc1ccc(C(=O)N2CCOCC2c2ccc(C)o2)cc1 (stereo not given) | 68%
23 | CCOCC1CN(C(=O)Cc2ccccn2)Cc2c1cnn2C (stereo not given) | 26.4%
24 | Cc1cccc(C)c1OCC(=O)NS(=O)(=O)c1c(C)noc1C | -55.8%
25 | O=C(CCNS(=O)(=O)c1ccc(F)c(F)c1)NCc1ccoc1 | 35.4%

Row | SMILES | INHIBITION
26 | Cc1cccc(-n2ncc(C(=O)NCC3CCS(=O)(=O)C3)c2C)c1 (stereo not given) | -33.9%
27 | CC1(C)[C@@H]2CC=C(CN3CCCn4nc(C(=O)NCCO)cc4C3)[C@H]1C2 | 68.4%
28 | CC(C)Cc1cc(NC(=O)c2ccncc2)n(C)n1 | 48.4%
29 | c1cnn(CCN2CCOC(Cn3cccn3)C2)c1 (stereo not given) | -59.4%
30 | CN(C)CCN1CCOCC2(CCCN(C(=O)c3cccn3C)C2)C1 (stereo not given) | 47.9%
31 | N#Cc1ccc(N2CCC3(CCC(=O)N3Cc3ccncc3)CC2)nc1 | 43.9%
32 | CN(C)S(=O)(=O)CCCN1CCCC1c1noc(C2CC2)n1 (stereo not given) | -15.5%
33 | CC(C)C(=O)NC1COC2(CCN(Cc3cccnc3)CC2)C1 (stereo not given) | 16.1%
34 | COc1c(C2CCCN2C(=O)c2c[nH]c3ncccc23)c(C)nn1C (stereo not given) | 44.3%
35 | O=C(NCC1CC1)[C@@H]1CCO[C@@H]2CCN(c3ncccn3)C[C@@H]21 | 44.2%
36 | CC(C)CNC(=O)[C@H]1C[C@H]2CN(C(=O)NCCc3ccccc3)C[C@@H]1O2 | 20.5%
37 | Cc1nc(C)c(C(=O)NCCNc2ncccc2C#N)s1 | 13.3%
38 | CCOc1ccnc(N2CCN(Cc3ncccc3C)CC2)n1 | 27.9%
39 | O=C(NCc1nccn1CCc1ccccc1)NCC1(O)CCC1 | -4.15%
40 | CN1CCN(c2cc(Sc3cccs3)nc(N)n2)CC1CCO (stereo not given) | 50.2%
41 | NC(=O)c1cc(C2CCCN(CCc3ccccn3)C2)n[nH]1 (stereo not given) | 28.7%
42 | Cn1cc(CN(Cc2ccccc2)CC(O)c2cccs2)cn1 (stereo not given) | -58.4%
43 | O=C(NCc1cccnc1-n1cncn1)c1cncc(Br)c1 | 43.8%
44 | CCc1nc(NC2CCCN(C(=O)c3cccs3)C2)c2cnn(C)c2n1 (stereo not given) | 32.8%
45 | COC1COC2(CCN(C(=O)c3ncccn3)CC2)C1 (stereo not given) | 37.8%
46 | O=C1C[C@@H]2CC[C@H](CN1)N2C(=O)CCc1ccsc1 | 36.7%
47 | CN1C(=N)NC(=O)/C1=C\c1ccc(-c2ccc(F)cc2)o1 | 19.3%
48 | CN(C)S(=O)(=O)N1CCCC(C)(c2ncc(C(N)=O)s2)C1 (stereo not given) | 23.9%
49 | c1ccc(COc2cccc(CNC3CCc4ncnn4C3)c2)cc1 (stereo not given) | 33.6%
50 | CC(C)c1ccc(OCC(=O)N(C)C)cc1 | -11.2%
